The results in this text go back to PubChem BioAssay AID504652 (National Center for Advancing Translational Sciences (NCATS), 2011).

Out of some 360,000 compounds screened, about 11,000 (3.1%) were called active. Rule as the data show it: active = activity change below about -30%; inactive = the rest. The list comes from a sample in which actives are over-represented; it also holds similar structures and randomly drawn compounds.
% is scaled to controls: 0 for no effect and ±100 for the full control effect.

Chain of D(1A) dopamine receptor (Homo sapiens) (P21728 whole entry, looked up): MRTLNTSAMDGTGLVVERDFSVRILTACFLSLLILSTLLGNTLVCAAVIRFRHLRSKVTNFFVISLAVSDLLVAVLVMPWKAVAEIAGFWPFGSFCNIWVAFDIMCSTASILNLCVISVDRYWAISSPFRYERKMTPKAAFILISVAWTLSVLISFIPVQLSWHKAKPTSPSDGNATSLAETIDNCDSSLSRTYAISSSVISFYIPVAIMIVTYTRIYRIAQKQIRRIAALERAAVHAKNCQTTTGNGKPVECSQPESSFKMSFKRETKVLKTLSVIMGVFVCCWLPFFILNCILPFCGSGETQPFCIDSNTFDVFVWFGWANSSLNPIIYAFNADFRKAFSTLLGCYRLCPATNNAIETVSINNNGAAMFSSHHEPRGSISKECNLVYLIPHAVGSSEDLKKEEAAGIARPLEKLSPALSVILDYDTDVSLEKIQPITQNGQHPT

The target in the test is D(1A) dopamine receptor (Homo sapiens) (UniProt P21728). The test is described as follows: Antagonist of Human D 1 Dopamine Receptor: qHTS. Particulars: HEK293 TREx D1 cells, calcium flux, dopamine EC80; at 10 µM; hits give low values. The gist of the method:
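Allosteric or orthosteric antagonism assessed as attenuation of the calcium response to EC80 dopamine, added 180 s after compound, in induced HEK293 Trex D1 cells loaded with no-wash calcium dye.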
On the technique in general: Quantitative high-throughput screening tests each substance at several concentrations.
Consider `Cc1ccc(C)c(N2CCN(C(=O)C3CCC(CNS(=O)(=O)c4cccs4)CC3)CC2)c1` (stereo not drawn), for which the activity change, negative = inhibition is 16.1% (inactive).
Turning to `Brc1ccc(-c2csc(N/N=C/c3cccnc3)n2)cc1`, the activity change, negative = inhibition is -16.3% (inactive).
In the case of `COc1ccc(Cn2ccnc2SCC(=O)Nc2ccc3c(c2)OCO3)cc1` it was 3.36% (inactive).
In the case of `O=C(CSc1ncc(S(=O)(=O)c2ccc(Br)cc2)c(=O)[nH]1)Nc1ccc2c(c1)OCCO2` it was 8% (inactive).
As to `CCN(C(=O)CSc1nnc(-c2ccncc2)o1)c1ccccc1`, the activity change, negative = inhibition is -3.41% (inactive).
In the case of `CN(C)CCCNC(=S)N1CCN(c2nc(-c3ccccc3)cs2)CC1` it was -48% (active).
Take `COc1ccc(-n2nc(C(=O)NCCc3ccc(Cl)cc3)c3c4ccccc4n(C)c3c2=O)cc1Cl`: the activity change, negative = inhibition was -3.18% (inactive).
Take `O=C(c1ccco1)n1nc(-c2ccc(Cl)cc2)nc1NCc1ccccc1`: the activity change, negative = inhibition was -12.9% (inactive).
Next, `O=C(Nc1ccc2c(c1)OCO2)C1CC1(Cl)Cl` (stereo not drawn): -9.18% (inactive).
Next, `CC1CCN(c2ccc(C(=O)NCc3ccc4c(c3)OCO4)cc2[N+](=O)[O-])CC1`: -7.43% (inactive).
As to `CC(C)c1ccc(NC(=S)NC2CC3C=CC2C3)cc1` (stereo not drawn), the activity change, negative = inhibition is -34.1% (active).
As for `Cc1ccc(-c2cc(C(F)(F)F)c(C#N)c(SCC(=O)Nc3ccccc3)n2)cc1`, the activity change, negative = inhibition is -36.2% (active).
Turning to `CCc1cccc(-n2nnc(-c3nsc(NC(=O)c4ccc(C)cc4)n3)c2C)c1`, the activity change, negative = inhibition is 16.6% (inactive).
Next, `CCc1ccc(C(=O)COC(=O)c2ccco2)cc1`: 3.84% (inactive); `Cc1nn(C)c(Oc2ccccc2)c1CCNS(=O)(=O)c1ccc(F)cc1`: -5.72% (inactive); `O=C1CCc2cc(S(=O)(=O)Nc3ccc(C(F)(F)F)cc3)cc3c2N1CC3`: -8.34% (inactive).
Next, `COc1ccc(NC(=O)CN2CCCN(Cc3ccccc3)S2(=O)=O)cc1`: -2.48% (inactive).
For the compound `Cc1ccc(-n2c3nc(=O)[nH]c(=O)c-3cc3c(Cl)cccc32)cc1`, the activity change, negative = inhibition was 7.04% (inactive).
In the case of `CCC(NC(=O)c1cc(COc2ccc(F)c(F)c2)on1)c1ccncc1` (stereo not drawn) it was -27.1% (inactive); in that of `O=C1C=C(c2cccc(Cl)c2)C[C@@H](c2ccc(F)cc2)C1`, -32% (active); in that of `O=C(Cn1cnc2c(oc3ccccc32)c1=O)Nc1ccc(OC(F)(F)F)cc1`, 17.3% (inactive).
Consider `COCC(C)NS(=O)(=O)c1ccc(N2CCCCS2(=O)=O)cc1` (stereo not drawn), for which the activity change, negative = inhibition was -32.2% (active).
Next, `CCC(C(=O)OCC(=O)Nc1c(Cl)cc(Cl)cc1Cl)c1ccccc1` (stereo not drawn): -5.4% (inactive); `COc1ccc(-n2ccn(CC(=O)Nc3ccc(C)c(C)c3)c(=O)c2=O)cc1OC`: -0.573% (inactive).
In the case of `Cc1ccc(NC(=O)N2CCC(c3nc4c(nnn4Cc4c(F)cccc4Cl)c(=O)[nH]3)CC2)cc1` it was -40.8% (active); in that of `O=C(CC1NCCNC1=O)Nc1cc(Cl)cc(Cl)c1` (stereo not drawn), 4.63% (inactive).
Next, `NS(=O)(=O)c1ccc(NC(=O)COc2ccc(S(=O)(=O)NC3CCCCC3)cc2)cc1`: 9.54% (inactive); `COc1ccc2[nH]c3c(c2c1)CCN(C(=O)CCC1CCCC1)C3c1ccc(F)cc1` (stereo not drawn): -3.48% (inactive).
Take `CCc1nnc2c3ccccc3nc(N3CCN(c4ccc(C)cc4C)CC3)n12`: the activity change, negative = inhibition was -4.28% (inactive).
In the case of `CC(C)CCN(C(=O)Nc1ccc(Cl)c(Cl)c1)C(C)c1cccs1` (stereo not drawn) it was -22.4% (inactive).
For the compound `CN1CCN(S(=O)(=O)c2ccc(N3CCN(c4ccccc4O)CC3)c([N+](=O)[O-])c2)CC1`, the activity change, negative = inhibition is 7.38% (inactive).
Next, `COc1ccc(NC(=O)C2CCN(S(=O)(=O)c3ccc4[nH]c(=O)oc4c3)CC2)c(OC)c1`: 1.07% (inactive); `COc1ccc(C(CC(=O)N2CCN(c3ccccc3)CC2)c2c(O)cc(OC)cc2OC)cc1` (stereo not drawn): 29.6% (inactive); `COc1ccccc1C(C)NC(=O)Cc1ccsc1` (stereo not drawn): -36.8% (active).
For `Cc1cc(Cl)ccc1OCCCC(=O)NCc1ccncc1`, the activity change, negative = inhibition was -15.1% (inactive).
Next, `Cc1c(N=Nc2ccc(N(C)C)cc2)c(=O)n(-c2ccccc2)n1C`: -0.41% (inactive); `CCOC(=O)C1CCCN(CC(=O)Nc2cc(C)c3c(=O)oc4ccccc4c3n2)C1` (stereo not drawn): -9.54% (inactive); `CCc1ccc2ncc3c(-c4ccc(C)cc4)nn(CC(=O)NCc4ccccc4)c3c2c1`: -13.5% (inactive).
For `CCc1ccc(-c2nn(-c3ccccc3)cc2CSC(=N)N)cc1`, the activity change, negative = inhibition was 46% (inactive).
In the case of `Cc1cccc(-n2nc3c(c2NC(=O)c2cc4ccccc4o2)CS(=O)(=O)C3)c1` it was -49.1% (active); in that of `Cc1ccccc1CNC(=O)c1cccc(NC(=O)c2nsc3ccccc23)c1`, 3.86% (inactive); in that of `CC(=O)N1CCCc2cc(S(=O)(=O)N3CCC(C(=O)NCc4ccc(F)cc4)CC3)ccc21`, -2.54% (inactive).
As to `Cc1ccc(Cl)cc1-c1ccc(/C=N/n2cnnc2)o1`, the activity change, negative = inhibition is -37.1% (active).
Turning to `O=C(CSc1n[nH]c(-c2ccccc2)n1)N1CCCCC1`, the activity change, negative = inhibition was -15.7% (inactive).
In the case of `Cc1ccccc1CNC(=O)Cn1c(C)c2cnn(-c3ccccc3)c(=O)c2c1C` it was -7.63% (inactive); in that of `COc1ccc(-c2csc(-c3c(N)c(C(=O)c4ccc(OC)c(OC)c4)n4ccccc34)n2)cc1`, -1.18% (inactive).
As to `COc1cccc(CNC(=O)C2CCN(S(=O)(=O)c3ccc4c(ccn4C)c3)CC2)c1`, the activity change, negative = inhibition was -13.2% (inactive).
Next, `CC(C)(C)n1nc2c(c1NC(=O)c1cc3ccccc3o1)CSC2`: 6.7% (inactive).
In the case of `CCN1CCN(c2ncnc3c2cnn3-c2ccc(C)c(C)c2)CC1` it was 0.119% (inactive); in that of `O=C(CN1CCCCC1)Nc1ccccc1C(=O)NC1CC1`, 6.93% (inactive).
`Cc1ccccc1C(=O)OC1OC(=O)C(Cl)=C1Nc1ccccc1` (stereo not drawn): the activity change, negative = inhibition was -22.8% (inactive).
Take `O=C(CC1Oc2ccccc2NC1=O)NCc1ccc(F)cc1` (stereo not drawn): the activity change, negative = inhibition is -2.49% (inactive).
Next, `Cc1ccc(Nc2c3c(nc4ccccc24)CCC3)cc1`: -39.1% (active).
In the case of `CCC(CC)c1nnc(NC(=O)c2nn(C)c(=O)c3ccccc23)s1` it was 0.594% (inactive); in that of `O=C(Nc1ccccc1Br)c1cc(CN2CCCC2)on1`, -3.7% (inactive).
For `NS(=O)(=O)c1ccc(CNC(=O)c2cccc(Oc3ccccc3)c2)cc1`, the activity change, negative = inhibition is -38.4% (active).
In the case of `O=C(c1ccc(Cl)cc1)n1nc(-c2cccnc2)nc1NCc1ccc(F)cc1` it was -16.2% (inactive); in that of `CCOc1ccc(NC(=O)c2ncoc2-c2ccco2)cc1`, 0.181% (inactive).
